# Laboratory results as given in publication PMC11062922 (Nature Chemical Biology, 2023).
# Like-named read-outs stand apart in the source and are kept apart here.
# Key:
# Set-up in all cases: species or system human, MV4-11 + K-562 + COLO205 + SK-N-BE2 + OVCAR-8
# CAMK2B = conditions: read-out: apparent Kd, n = 1
# CDC42BPG = conditions: read-out: apparent Kd, n = 1
# TGFBR2 = conditions: read-out: apparent Kd; compound concentrations: 100 nM and 1000 nM (sheet 'Samples'), CATDS: 0.26695766684010303; n = 1
# CDC42BPA = conditions: read-out: apparent Kd; compound concentrations: 100 nM and 1000 nM (sheet 'Samples'), CATDS: 5.2351316008414299E-2; n = 1
# CDC42BPB = conditions: read-out: apparent Kd; compound concentrations: 100 nM and 1000 nM (sheet 'Samples'), CATDS: 8.8336954775193793E-2; n = 1
# CIT = conditions: read-out: apparent Kd; compound concentrations: 100 nM and 1000 nM (sheet 'Samples'), CATDS: 4.1257824798939802E-2; n = 1
# GSK3A = conditions: read-out: apparent Kd; compound concentrations: 100 nM and 1000 nM (sheet 'Samples'), CATDS: 6.6590939053141299E-2; n = 1
# GSK3B = conditions: read-out: apparent Kd; compound concentrations: 100 nM and 1000 nM (sheet 'Samples'), CATDS: 5.7473079866645002E-2; n = 1
# LATS1 = conditions: read-out: apparent Kd; compound concentrations: 100 nM and 1000 nM (sheet 'Samples'), CATDS: 9.7617752181751005E-2; n = 1
# MELK = conditions: read-out: apparent Kd; compound concentrations: 100 nM and 1000 nM (sheet 'Samples'), CATDS: 3.9798752380349897E-2; n = 1
# PIM2 = conditions: read-out: apparent Kd; compound concentrations: 100 nM and 1000 nM (sheet 'Samples'), CATDS: 3.9305369436655899E-2; n = 1
# PKN1 = conditions: read-out: apparent Kd; compound concentrations: 100 nM and 1000 nM (sheet 'Samples'), CATDS: 5.10787631229489E-2; n = 1
# PKN2 = conditions: read-out: apparent Kd; compound concentrations: 100 nM and 1000 nM (sheet 'Samples'), CATDS: 0.10529576550344701; n = 1
# PKN3 = conditions: read-out: apparent Kd; compound concentrations: 100 nM and 1000 nM (sheet 'Samples'), CATDS: 7.5123616152450098E-2; n = 1
# PRKCD = conditions: read-out: apparent Kd; compound concentrations: 100 nM and 1000 nM (sheet 'Samples'), CATDS: 4.7600533204707897E-2; n = 1
# PRKCI = conditions: read-out: apparent Kd; compound concentrations: 100 nM and 1000 nM (sheet 'Samples'), CATDS: 3.9274053765020099E-2; n = 1
# ROCK1 = conditions: read-out: apparent Kd; compound concentrations: 100 nM and 1000 nM (sheet 'Samples'), CATDS: 0.30602984254096799; n = 1
# ROCK2 = conditions: read-out: apparent Kd; compound concentrations: 100 nM and 1000 nM (sheet 'Samples'), CATDS: 0.35552561268284599; n = 1
# RPS6KB1 = conditions: read-out: apparent Kd; compound concentrations: 100 nM and 1000 nM (sheet 'Samples'), CATDS: 4.4674945957763799E-2; n = 1
# CAMK2D = conditions: read-out: apparent Kd, compound concentrations: 100 nM and 1000 nM (sheet 'Samples'), n = 1
# CDK10 = conditions: read-out: apparent Kd; compound concentrations: 100 nM and 1000 nM (sheet 'Samples'), CATDS: 0.15001944527595701; n = 1
# FN3K = conditions: read-out: apparent Kd; compound concentrations: 100 nM and 1000 nM (sheet 'Samples'), CATDS: 0.12433120780871; n = 1
# ICK = conditions: read-out: apparent Kd; compound concentrations: 100 nM and 1000 nM (sheet 'Samples'), CATDS: 0.14025095323079101; n = 1
# MAPK1 = conditions: read-out: apparent Kd, compound concentrations: 100 nM and 1000 nM (sheet 'Samples'), n = 1
# FLT4 = conditions: read-out: apparent Kd; compound concentrations:100 nM and 1000 nM (sheet 'Samples'); n = 1
# MAP3K1 = conditions: read-out: apparent Kd; compound concentrations:100 nM and 1000 nM (sheet 'Samples'); n = 1
# MAP4K5 = conditions: read-out: apparent Kd; compound concentrations:100 nM and 1000 nM (sheet 'Samples'); n = 1
# STK10 = conditions: read-out: apparent Kd; compound concentrations:100 nM and 1000 nM (sheet 'Samples'); n = 1
# CAMK2G = conditions: read-out: apparent Kd; compound concentrations: 100 nM and 1000 nM (sheet 'Samples'), CATDS: 0.16282933819825701; n = 1
# MAPK14 = conditions: read-out: apparent Kd, n = 1
# MTHFD1 = conditions: read-out: apparent Kd; compound concentrations: 100 nM and 1000 nM (sheet 'Samples'), CATDS: 0.112540621038884; n = 1
# STK16 = conditions: read-out: apparent Kd; compound concentrations: 100 nM and 1000 nM (sheet 'Samples'), CATDS: 0.103320343146107; n = 1
# MAPKAPK2 = conditions: read-out: apparent Kd; compound concentrations:100 nM and 1000 nM (sheet 'Samples'); n = 1
# [1] = compound concentrations:100 nM and 1000 nM (sheet 'Samples')
structure (smiles),measurement,setting,value
CC(=O)c1cccc(NC(=O)NC2CCN(c3ccnc(Nc4ccc(F)cc4)n3)C2)c1 (centres unmarked) [GSK1379710A],potency estimated from few doses,"CAMK2B; compound concentrations: 100 nM and 1000 nM (sheet 'Samples'), CATDS: 0.45537516387232402",658 nM
same,potency estimated from few doses,"CDC42BPG; compound concentrations: 100 nM and 1000 nM (sheet 'Samples'), CATDS: 0.32700083085172899",1220 nM
same,potency estimated from few doses,TGFBR2,2000 nM
NCc1ccc(-n2c(-c3nonc3N)nc3cnccc32)cc1 [SB-750140],potency estimated from few doses,CDC42BPA,660 nM
same,potency estimated from few doses,CDC42BPB,173 nM
same,potency estimated from few doses,"CDC42BPG; compound concentrations: 100 nM and 1000 nM (sheet 'Samples'), CATDS: 4.2033135949813498E-2",1420 nM
same,potency estimated from few doses,CIT,1530 nM
same,potency estimated from few doses,GSK3A,339 nM
same,potency estimated from few doses,GSK3B,502 nM
same,potency estimated from few doses,LATS1,139 nM
same,potency estimated from few doses,MELK,1800 nM
same,potency estimated from few doses,PIM2,1910 nM
same,potency estimated from few doses,PKN1,712 nM
same,potency estimated from few doses,PKN2,118 nM
same,potency estimated from few doses,PKN3,252 nM
same,potency estimated from few doses,PRKCD,895 nM
same,potency estimated from few doses,PRKCI,1910 nM
same,potency estimated from few doses,ROCK1,16.3 nM
same,potency estimated from few doses,ROCK2,12.9 nM
same,potency estimated from few doses,RPS6KB1,1120 nM
Cn1cc(C2=C(N3CCOCC3)C(=O)NC2=O)c2ccccc21 [RO3303031-000],potency estimated from few doses,"CAMK2B; compound concentrations: 100 nM and 1000 nM (sheet 'Samples'), CATDS: 0.26217327719794398",327 nM
same,potency estimated from few doses,CAMK2D; CATDS: 0.25731079955705399,336 nM
same,potency estimated from few doses,CDK10,957 nM
same,potency estimated from few doses,FN3K,1620 nM
same,potency estimated from few doses,ICK,1140 nM
same,potency estimated from few doses,MAPK1; CATDS: 0.154787589884953,887 nM
COc1cc2ncn(-c3cc(O[C@@H](C)c4ccccc4Cl)c(C(N)=O)s3)c2cc1OC [GSK237700A],potency estimated from few doses,CDC42BPG; [1],2140 nM
same,potency estimated from few doses,FLT4,1530 nM
same,potency estimated from few doses,MAP3K1,1500 nM
same,potency estimated from few doses,MAP4K5,2080 nM
same,potency estimated from few doses,STK10,1820 nM
N#Cc1cccc(C(=O)NC2CCN(c3ccnc(Nc4ccc(F)cc4)n3)C2)c1 (centres unmarked) [GSK1379708A],potency estimated from few doses,"CAMK2B; compound concentrations: 100 nM and 1000 nM (sheet 'Samples'), CATDS: 0.21240793687588",395 nM
same,potency estimated from few doses,CAMK2D; CATDS: 0.22355141461127601,364 nM
same,potency estimated from few doses,CAMK2G,631 nM
same,potency estimated from few doses,"MAPK14; compound concentrations: 100 nM and 1000 nM (sheet 'Samples'), CATDS: 0.12639229047772599",1100 nM
same,potency estimated from few doses,MAPK1; CATDS: 0.13886491205571,879 nM
same,potency estimated from few doses,MTHFD1,1500 nM
same,potency estimated from few doses,STK16,1980 nM
FC(F)(F)c1ccccc1-c1cc(-c2c[nH]nc2-c2ccccn2)ccn1 [GW679396X],potency estimated from few doses,CAMK2B; [1],628 nM
same,potency estimated from few doses,MAPK14; [1],845 nM
same,potency estimated from few doses,MAPKAPK2,941 nM
